Measured values: PubChem BioAssay (EPA / NIEHS)
Records with an inconclusive call do not appear. Some structures have more than one record in an assay (separate samples or runs), and their calls can disagree. Calls of active or inactive are those of the source. The calls were made as follows, unless noted: active = hit-call score of the fitted dose curve at least 0.9, where 1 is the maximum; inactive = score below 0.9.

Legend:
[1] = CCTE_Shafer_MEA_dev_network_spike_peak: CCTE's Neural Network Formation Assay for Mean Number of Electrodes in Network Spike, Shafer Lab (AID 2284049);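 as to AC50: fitted for loss of signal meaning fewer electrodes in network spikes than DMSO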
How it was run: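 Continuous 12-day exposure of rat cortical cultures, starting at plating, on MEA plates. Endpoint: electrodes participating in network-spike peaks, AUC across DIV 5–12, DMSO as negative control.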

[2] = CCTE_Shafer_MEA_dev_spike_duration_mean: CCTE's Neural Network Formation Assay for Mean Spike Duration, Shafer Lab (AID 2284051);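 also: mean network spike duration pooled as area under curve over DIV 5 to 12 recordings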;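 as to AC50: potency for a decrease in mean network spike duration versus DMSO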
How it was run: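 Readout is the average length of network spikes, clustered firing across electrodes, summed over DIV 5, 7, 9 and 12 as area under the curve. Neurons from rat cortex developed networks on MEA plates under continuous 12-day exposure.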

[3] = CCTE_Shafer_MEA_dev_network_spike_duration_std: CCTE's Neural Network Formation Assay for Standard Deviation of Network Spike Duration, Shafer Lab (AID 2284052);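 also: area under curve of spike duration SD across recording days 5 to 12; hits are decreases in network spike duration SD versus DMSO vehicle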
How it was run: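 Read-out is the trapezoidal area-under-the-curve across recordings made on days 5, 7, 9 and 12, fitted in the negative direction against DMSO baseline. Neurons were primary rat cortical cells treated from day 0, with treatment renewed at each feed.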

[4] = CCTE_Shafer_MEA_dev_per_network_spike_spike_number_mean: CCTE's Neural Network Formation Assay for Mean Number of Spikes in a Network Spike, Shafer Lab (AID 2284053)
How it was run: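 Continuous twelve-day exposure of developing rat cortical networks grown over 16 microelectrodes per well; spontaneous firing is captured at four time points, and the per-network-spike spike number is integrated over development by trapezoidal AUC.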

[5] = CCTE_Shafer_MEA_dev_per_network_spike_spike_percent: CCTE's Neural Network Formation Assay for Percent of Spikes in a Network Spike, Shafer Lab (AID 2284054)
How it was run: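 Developing networks of rat cortical neurons are dosed at day 0 and recorded extracellularly four times up to day 12. The endpoint is the area under the curve of percent spikes in network spikes, fitted in the negative direction relative to DMSO.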

[6] = CCTE_Shafer_MEA_dev_LDH: CCTE's Lactate Dehydrogenase Assay for Cytotoxicity in the Neural Network Formation Assay, Shafer Lab (AID 2284068; active = hit-call score of the fitted dose curve at least 0.9, where 1 is the maximum;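 also: exposure for twelve days from plating with re-dosing on DIV 5 and 9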)
How it was run: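 Cytotoxicity companion to network-formation recordings: rat cortical neurons received compound over 12 days of development, re-dosed at DIV 5 and 9 feeds. Viability was inferred from LDH enzyme activity relative to DMSO.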

[7] = CCTE_Shafer_MEA_dev_AB: CCTE's Alamar Blue Assay for Cytotoxicity in the Neural Network Formation Assay, Shafer Lab (AID 2284083; active = hit-call score of the fitted dose curve at least 0.9, where 1 is the maximum;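 also: twelve days of exposure from plating with re-dosing on DIV 5 and 9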)
How it was run: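 Fluorescent resazurin reduction serves as the viability read-out, with DMSO as negative control and baseline. Cells were primary rat cortical neurons grown on MEA plates and dosed from day 0 to day 12, treatment renewed on DIV 5 and 9.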

DIO2 (gene 1734) = assay: CCTE_GLTED_hDIO2: CCTE's human Deiodinase 2 (DIO2) Inhibition Assay, Great Lakes Toxicology and Ecology Division (GLTED) Lab (AID 2284050; active = hit-call score of the fitted dose curve at least 0.9, where 1 is the maximum)
How it was run: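 Triplicate cell-free incubations (3 h) of human DIO2 with chemical preceded colorimetric Sandell-Kolthoff quantitation of liberated iodide; DMSO served as negative control for curve fitting.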

[8] = CCTE_Shafer_MEA_acute_AB: CCTE's Alamar Blue Assay for Cytotoxicity in the Neural Acute Assay, Shafer Lab (AID 2284069; active = hit-call score of the fitted dose curve at least 0.9, where 1 is the maximum;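 also: active compounds lower the viability signal compared with DMSO wells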)
Protocol: CCTE_Shafer_MEA_acute assay is conducted using Axion Biosystems 48 well microelectrode array (MEA) plates and Maestro recording system. Each well of the MEA plate contains a grid of 16 microelectrodes embedded in the culture surface. Electrically active cells, such as neurons, can be cultured over the electrodes, and electrical activity in these cells can be recorded extracellularly. The spontaneous firing of neurons is captured from each electrode on a microsecond timescale providing both temporally and spatially precise data. […] The CCTE_Shafer_MEA_acute assay uses primary cultures of rat cortical neurons. As these cultures mature over time, neural networks develop functional activity and form cohesive networks in which electrical activity can be highly coordinated. […] It measures the resazurin reduction using fluorescence.Data from the assay component CCTE_Shafer_MEA_acute_AB was analyzed into 1 assay endpoint. This assay endpoint, CCTE_Shafer_MEA_acute_AB, was analyzed in the positive analysis fitting direction relative to DMSO as the negative control and baseline of activity. […]
Metabolic activity was determined using the CellTiter Blue (CTB) assay (Promega Cat. #8081), following the manufacturer's instructions with the following modifications. […] Fluorescence was measured in a Fluorostar Optima fluorimeter using an excitation wavelength of 544 nm and an emission wavelength of 590 nm.

[9] = CCTE_Shafer_MEA_acute_LDH: CCTE's Lactate Dehydrogenase Assay for Cytotoxicity in the Neural Acute Assay, Shafer Lab (AID 2284086; active = hit-call score of the fitted dose curve at least 0.9, where 1 is the maximum;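 also: active means LDH release rises above DMSO vehicle level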)
How it was run: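 Cytotoxicity readout: spectrophotometric LDH activity in supernatant of rat primary cortical neurons, post-plating day 13 or 15, sampled after 40 min compound exposure; signal gain relative to DMSO baseline.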

Measured: AC50

O=C(O)C(F)(F)C(F)(F)C(F)(F)OC(F)(F)F
inactive: [1] | [2] | [3] | [4] | [5] | [6]

OCC(F)(F)C(F)(F)C(F)(F)C(F)(F)C(F)(F)C(F)(F)C(F)(F)C(F)(F)CO
inactive: [3] | [4] | [5]
active: [1] 22.5 µM | [2] 15 µM | [6] 23.3 µM | [7] 24.4 µM

C=C(C)C(=O)OCC(F)(F)C(F)(F)C(F)(F)C(F)F
active: DIO2 (gene 1734) 34 µM

CCCCCCCCCCCCC[N+](C)(C)Cc1ccccc1
active: DIO2 (gene 1734) 22.2 µM

OC(O)C(F)(F)C(F)(F)F
inactive: [1] | [2] | [3] | [4] | [5] | [6]

CCN(CCO)S(=O)(=O)C(F)(F)C(F)(F)C(F)(F)C(F)(F)C(F)(F)C(F)(F)C(F)(F)C(F)(F)F
inactive: [1] | [2] | [3] | [4] | [5] | [6] | [7]
active: [6] 10.1 µM

C=CC(=O)OCC(F)(F)C(F)(F)C(F)(F)COC(=O)C=C
active: [1] 4.61 µM | DIO2 (gene 1734) 26.3 µM | [2] 5.18 µM | [4] 4.72 µM | [5] 4.56 µM | [6] 5.84 µM | [7] 7.96 µM
inactive: [3]

CNS(=O)(=O)C(F)(F)C(F)(F)C(F)(F)C(F)(F)C(F)(F)C(F)(F)C(F)(F)C(F)(F)F
inactive: [1] | [2] | [3] | [4] | [5] | [6]

OCCCCC(F)(F)C(F)(F)C(F)(F)C(F)(F)F
not listed: DIO2 (gene 1734) | [8] | [9]
inactive: all other assays above

CO[Si](C)(CCC(F)(F)C(F)(F)C(F)(F)C(F)(F)C(F)(F)C(F)(F)F)OC
inactive: [1] | [2] | [3] | [4] | [5] | [6]

C=CC(=O)OCCC(F)(F)C(F)(F)C(F)(F)C(F)(F)F
active: [1] 23.5 µM | DIO2 (gene 1734) 31.5 µM | [2] 22.7 µM | [4] 15 µM | [5] 8.58 µM | [6] 15 µM | [7] 21.8 µM
inactive: [3]

FC(F)(F)C(F)(F)C(F)(F)C(F)(F)C(F)(F)C(F)(F)C(F)(F)CCI
inactive: [1] | [2] | [3] | [4] | [5] | [6]

O=S(=O)(Cl)C(F)(F)C(F)(F)C(F)(F)C(F)(F)C(F)(F)C(F)(F)C(F)(F)C(F)(F)F
active: DIO2 (gene 1734) 66 µM

CCN=C1C=CC(=C(c2ccc(N(CC)CC)cc2)c2ccc(N(CC)CC)cc2)c2ccccc21
active: DIO2 (gene 1734) 42 µM | [8] 6.86 µM
inactive: [9]

NC(=O)C(F)(F)C(F)(F)C(F)(F)C(F)F
inactive: [1] | [2] | [3] | [4] | [5] | [6]

NC(=O)C(F)(F)C(F)(F)C(F)(F)F
inactive: [1] | [2] | [3] | [4] | [5] | [6]

CCN=c1cc2oc3cc(NCC)c(C)cc3c(-c3ccccc3C(=O)OCC)c-2cc1C
active: DIO2 (gene 1734) 154 µM

CCCCCCCC/C=C\CCCCCCCC(=O)OCC(O)CO (stereo not drawn)
active: DIO2 (gene 1734) 38.5 µM

NC(O)(C(F)(F)F)C(F)(F)F
inactive: [1] | [2] | [3] | [4] | [5] | [6]
active: [1] 0.00434 µM

CCCCCCCCCCCCCC[P+](CCCC)(CCCC)CCCC
active: DIO2 (gene 1734) 17.1 µM

C=CC(=O)OCC(F)(F)C(F)(F)C(F)(F)C(F)(F)C(F)(F)C(F)(F)C(F)(F)C(F)F
active: DIO2 (gene 1734) 10.3 µM

O=S(=O)(O)CCC(F)(F)C(F)(F)C(F)(F)C(F)(F)F
inactive: [1] | [2] | [3] | [4] | [5] | [6]

OCC(F)(F)C(F)(F)C(F)(F)CO
inactive: [1] | [2] | [3] | [4] | [5] | [6]

CCCCCCCCn1sc(Cl)c(Cl)c1=O
active: DIO2 (gene 1734) 26 µM

NC(=O)C(F)(F)C(F)(F)C(F)(F)C(F)(F)C(N)=O
inactive: [1] | [2] | [3] | [4] | [5] | [6]

CCCCCCCC/C=C\CCCCCCCC(=O)N(C)CC(=O)O
active: DIO2 (gene 1734) 55.6 µM

O=S(=O)(O)CCC(F)(F)C(F)(F)C(F)(F)C(F)(F)C(F)(F)C(F)(F)C(F)(F)C(F)(F)F
inactive: [1] | [2] | [3] | [4] | [5]

OCC(F)(F)C(F)(F)C(F)(F)C(F)(F)C(F)(F)C(F)(F)CO
inactive: [1] | [2] | [3] | [4] | [5] | [6]

OCC(O)CC(F)(F)C(F)(F)C(F)(F)C(F)(F)F (stereo not drawn)
inactive: [1] | [2] | [3] | [4] | [5]
